Compound activity (PubChem BioAssay)
FAS TE block: blocks the thioesterase domain of human fatty acid synthase. P49327. recombinant FAS-TE, OMFH fluorogenic substrate, fluorescence endpoint. inhibition, % at 15 µM. 0.67% of 360,000 active;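 active means compounds whose normalised, plate-corrected inhibition of enzyme fluorescence in the single-dose primary screen is 50% or more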;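 further: 0% = DMSO with enzyme and 100% = substrate without enzyme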
GAA850 FXN act: activators of GAA850 frataxin (FXN) promoter. HEK293 lucGAA850 FXN promoter luciferase reporter, 24 h; percent of 10 µM SAHA response. activation, % at 6 µM. 0.56% of 360,000 active;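 active means activation above the average of all compounds screened plus 3 SD, cutoff fixed separately per campaign, cut at about 7.5% in these data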;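 further: 0% = DMSO wells and 100% = 10 µM SAHA wells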
SMARCA2 activ: SMARCA2 function activation, primary screen | AID 652017 | MG213 cells, MMTV-luciferase reporter, dexamethasone, overnight | 1% of 370,000 active | activation, % at 9.1 µM; in the data active means activation above about 7.8%;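 further: 0% = vehicle wells and 100% = reference activator wells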
KLK7 zymogen act: proKLK7 (human) activation, primary screen; P49862; 0.9% of 370,000 active; AID 652039; activation, % at 7 µM; purified proKLK7, EDANS-DABCYL substrate fluorescence; 100% is mature enzyme control, 0% vehicle;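 active means activation above the mean of all tested compounds plus 3 SD, computed per campaign excluding outliers beyond control limits, cut at about 13% in these data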
Target sequence (P49862 whole entry, looked up): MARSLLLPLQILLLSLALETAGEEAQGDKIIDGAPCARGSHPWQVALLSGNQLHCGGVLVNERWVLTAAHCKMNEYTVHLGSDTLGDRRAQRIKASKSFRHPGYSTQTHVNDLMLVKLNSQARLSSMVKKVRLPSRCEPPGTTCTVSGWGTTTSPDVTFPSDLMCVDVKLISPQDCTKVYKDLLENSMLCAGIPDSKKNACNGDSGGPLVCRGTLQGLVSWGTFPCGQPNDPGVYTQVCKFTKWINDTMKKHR
KLK7 act conf: proKLK7 activation, confirmation. purified proKLK7, EDANS-DABCYL substrate fluorescence; scaled: vehicle 0, mature enzyme 100. 68% of 3,200 active. shares compounds with KLK7 zymogen act. AID 686949. activation, % at 7 µM;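 active means activation, as change over the incubation, above the mean of all tested compounds plus 3 SD, cut at about 13% in these data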
EDANS-DABCYL int: optically interferes with EDANS-DABCYL signal, flagging KLK7 hits. shares compounds with KLK7 zymogen act. EDANS-DABCYL substrate fluorescence interference, no enzyme, 4 h; solvent 0%, active enzyme control 100%. activation, % at 7 µM. 80% of 3,200 active. AID 686952;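 active means activation above the all-compound mean plus 3 SD, ignoring values outside control-based bounds, cut at about 4.8% in these data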;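 further: value is the 4 h activation minus the activation read at time zero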
K7 EDANS ctr: optically interferes with EDANS-DABCYL fluorescence, kallikrein-7 activator counter-screen. EDANS-DABCYL peptide fluorescence interference, no enzyme. shares compounds with KLK7 zymogen act. EC50, µM. AID 720493. 20% of 250 active;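 active means compounds that raise the fluorescence signal in this interference counterscreen, with EC50 at or below 10 µM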;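 further: intact quenched peptide substrate alone read at 355 nm excitation and 520 nm emission; signal is fluorescence gain from T0 to T4 after four hours at room temperature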
* hit, by the source's call; . = not tested or not shown. The list is not random: actives were taken first. Their share in the collection is about 2.9%.

SMILES	FAS TE block	GAA850 FXN act	SMARCA2 activ	KLK7 zymogen act	KLK7 act conf	EDANS-DABCYL int	others
CCc1cc(=O)oc2c(CN3CCCC3)c(O)c(Cl)cc12	-6	-1	-2	83*	68*	71*
Cc1oc2c(CN3CCOCC3)c(O)ccc2c(=O)c1-c1ccccc1	-8	-2	7	73*	23*	30*
Cc1cccn2c(=O)c3cc(C(=O)NCc4cccnc4)c(=N)n(C(C)C)c3nc12	-9	3	0	134*	51*	67*
COCCNC(=S)N(C)[C@H]1C[C@H]2c3[nH]c4ccccc4c3CCN2C(=O)[C@H]1[C@H](C)O	.	.	-4	51*	33*	34*
COc1cc(N/C(N)=N/c2nc(C)cc(C)n2)cc(OC)c1	-6	-2	-2	14*	0	0
Cc1nnc2sc(-c3cccc(F)c3)nn2c1=O	-1	-2	2	0	.	.
CC(=N\O)/C(CN(C)C)=N/O	-11	0	-2	0	.	.
CCn1cc(C(=O)NCCc2ccccc2)c(=O)c2cc(S(=O)(=O)N(C)C)ccc21	23	2	0	0	.	.
COc1ccc(N2CCN(C(=O)c3cccc(S(=O)(=O)N4CCc5ccccc54)c3)CC2)cc1	19	-2	3	0	.	.
CNc1cncc(-c2cccc(O)c2)n1	-8	1	-1	37*	35*	36*
Cc1cccc(C(=O)NC2CC3CCCC(C2)N3C(=O)NC2CCCCC2)c1 (centres undefined)	-2	2	3	0	.	.
CCOC(=O)CCc1c(C)c2ccc3c(c2oc1=O)CN(CCCO)CO3	0	1	1	52*	71*	75*
CC[C@]12c3[nH]c4cc(-c5ccco5)ccc4c3CCN1C(=O)[C@@H](CC(=O)NCCCN(C)C)C[C@@H]2C(=O)N1CCN(C(=O)C2CC2)CC1	-4	0	-4	64*	52*	66*
Cc1cccc(NC(=O)c2nc[nH]c2C(=O)NCCCNC(=O)c2[nH]cnc2C(=O)Nc2cccc(C)c2)c1	1	0	0	6	.	.
O=C(NCC(=O)N1CCCCCCC1)c1ccccc1Br	-4	0	0	0	.	.
Cc1cc(OCC(=O)NCC(O)c2ccccc2)c2c(C)cc(=O)oc2c1 (centres undefined)	-1	3	-1	2	.	.
COc1ccc(C2/C(=C(/O)c3ccc(C)cc3)C(=O)C(=O)N2c2ccccn2)cc1OC (centres undefined)	-6	3	-2	2	.	.
Cc1ccc(S(=O)(=O)Nc2ccccc2N=Cc2c(F)c(F)c(F)c(F)c2F)cc1	22	-2	-5	0	.	.
Cn1c(C(=O)N2COCC2(C)C)cc2c(=O)n3ccccc3nc21	-4	3	1	48*	74*	70*
CN1CCN(C(=O)CCN2C(=O)/C(=C/c3cccc(Br)c3)SC2=S)CC1	3	-1	5	0	.	.
COc1cccc(/C=N/NC(=O)C(=O)N2CCCCCC2)c1OC	-3	0	0	1	.	.
CCCCn1c(=NC(=O)c2ccco2)c(C(=O)OCC)cc2c(=O)n3ccccc3nc21	36	5	3	50*	21*	21*
Cn1c2ccccc2c(=O)c2ccc(C#Cc3ccccn3)cc21	.	.	2	-14	.	.
COc1ccc(C2C3=C(CC(C)(C)CC3=O)N(CCN3CCOCC3)C3=C2C(=O)CC(C)(C)C3)cc1	-9	0	-5	13*	5	15*
O=C(c1cnn2c(C(F)(F)F)cc(-c3cccs3)nc12)N1CCN(Cc2ccccc2)CC1	11	0	0	-6	.	.
SMILES	FAS TE block	GAA850 FXN act	SMARCA2 activ	KLK7 zymogen act	KLK7 act conf	EDANS-DABCYL int	others
CCCN(CCC)CCNC(=O)CCC(=O)Nc1ccc2nc(N3CCN(C)CC3)cc(C)c2c1	-9	0	2	25*	120*	121*
Cc1ccc2nc(-c3ccc(NC(=O)CSc4nnc(Cc5cccs5)n4C)cc3)sc2c1	.	.	-2	149*	157*	86*
CCCOc1ccc(CCc2n[nH]c(=S)n2Cc2ccccc2)cc1	14	0	-1	0	.	.
COCCCNC(=O)c1nnn2c1nc(N)c1cc(Cl)ccc12	.	.	-1	15*	40*	40*
Cc1cccc(-n2c(O)c(C=Nc3ccccc3)c3ccccc3c2=O)n1	6	1	-2	17*	15*	16*
Cc1cccc(NC(=S)NCCC(C)C)c1	2	3	2	0	.	.
Cc1ccc(-c2cc(C(=O)O)c3sc(N4CCCCC4)nc3n2)cc1	-13	1	-3	25*	19*	23*
O=C1O[C@@H](c2ccc(O)cc2)Cc2cccc(O)c21	-11	1	0	49*	44*	52*
COCCCn1c(C(=O)N2CC(C)OC(C)C2)cc2c(=O)n3ccccc3nc21 (centres undefined)	-4	-1	1	83*	70*	71*
CN(c1ccccc1)S(=O)(=O)c1cc(C(=O)c2nccn2C)ccc1Cl	14	2	-2	0	.	.
O=C1CCCc2nc3c(cc21)C(O)Oc1ccccc1-3 (centres undefined)	-2	1	-2	71*	52*	65*
CCCS(=O)(=O)c1nc(S(=O)(=O)c2ccc(C)cc2)c(NCCCN2CCOCC2)s1	-5	-1	0	0	.	.
COc1cc(/C=N/NC(=O)c2cccc([N+](=O)[O-])c2)cc(OC)c1O	8	-1	2	-1	.	.
CCNc1nc2nc3ccc(C)cn3c(=O)c2cc1C(=O)NCC1CCCO1 (centres undefined)	-9	2	-2	75*	69*	69*
Cc1c(O)ccc2c(CC(=O)N[C@@H](Cc3ccc(O)cc3)C(=O)O)cc(=O)oc12	-7	4	-2	39*	65*	68*
Nc1cnnc(N/N=C\c2ccccc2)c1Cl	-5	3	4	13*	2	3
CCn1nc(NC(C)=O)c2cc3cccc(C)c3nc21	-3	3	3	2	.	.
O=C(C1Cc2ccccc2CN1S(=O)(=O)c1ccccc1[N+](=O)[O-])N1CCOCC1 (centres undefined)	-1	0	-6	0	.	.
Cc1cc(CNC(=O)Nc2ccc3c(c2)OCO3)nn1C	-9	5	1	0	.	.
COc1cc2cc(C(c3nnnn3C(C)(C)C)N3CCc4ccccc4C3)c(=O)[nH]c2cc1OC (centres undefined)	15	-2	3	25*	5	2
